Data published in ChEMBL document CHEMBL3988442, “University of Dundee, Small-Polar-MMV Screening Library” (2021).
In all, about 48,000 compounds went through this assay and about 13,000 (27%) showed an effect of 50% or more. Some of the results follow.

system: Wolbachia pipientis; test: Anti-Wolbachia Cell-Based Screen; assay type: functional; set-up: scale not given: in the data most compounds retested in dose-response had high values; conditions: 5 µM

In order of falling “Percent Effect” value:
1. O=C(Nc1ccc(Cl)cc1C(=O)NCCN1CCOCC1)c1ccco1  134.1%
2. Cc1nc(C)n(CC2CCCN(Cc3cccc(C(N)=O)c3)C2)n1 (stereo unspecified)  133.9%
3. Cc1nccn1CCN(C)C(=O)c1cn(CC2CCCCC2)nn1  121.2%
4. O=C(c1cnc(O)cc1O)N1CCCC(CCc2ccccc2F)C1 (stereo unspecified)  119.6%
5. Cc1ncccc1NC(=O)[C@@H]1CCO[C@@H]2CCN(c3ccncn3)C[C@H]21  113.9%
6. Cc1ccc(-c2nc(C(=O)NCC3CCOC3)cs2)cc1 (stereo unspecified)  113.2%
7. Cc1ncccc1NC(=O)[C@@H]1CCO[C@@H]2CCN(c3ccccc3)C[C@@H]21.O=C(O)C(F)(F)F.O=C(O)C(F)(F)F  108.5%
8. COc1ccc(CCC2CCCN(C(=O)c3cnc(N)nc3C)C2)cc1 (stereo unspecified)  107.8%
9. Cc1nccn1CCN(C)C(=O)c1cn(-c2ccccc2)nn1  107.7%
10. O=C(NCC1CCOC1)c1csc(-c2ccc(Cl)cc2)n1 (stereo unspecified)  107.7%
11. COc1ccc(CN(C)[C@@H]2CN(S(=O)(=O)C(C)C)C[C@H]2O)cc1  105.6%
12. COc1cccc(CN2CCCC(Cn3nc(C)nc3C)C2)c1 (stereo unspecified)  103.7%
13. Cc1nc(N)ncc1C(=O)N1CCCC(CCc2ccc(F)cc2)C1 (stereo unspecified)  102.6%
14. O=C(NCC1CCOC1)c1csc(-c2ccccc2)n1 (stereo unspecified)  102.2%
15. Cc1nc(N)ncc1C(=O)N1CCCC(CCc2ccccc2F)C1 (stereo unspecified)  102.1%
16. CN(C)CCN(C)C(=O)c1cn(CC2CCCCC2)nn1  101.9%
17. O=C(C1CCOC1)N1C[C@H]2CN(Cc3cccc(F)c3)C(=O)[C@H]2C1 (stereo partly specified)  101.2%
18. Cc1cccc(CN2C[C@@H]3CN(C(=O)C4CCOC4)C[C@@H]3C2=O)c1 (stereo partly specified)  100.9%
19. O=C(NCCO)Nc1cnc2cc(Cl)ccc2c1O  99.99%
20. O=C(NCCCO)Nc1cnc2cc(Cl)ccc2c1O  96.93%
21. O=C(NCCN1CCOCC1)Nc1cnc2cc(Cl)ccc2c1O  96.85%
22. CCc1c(C)nn2c(O)cc(C3CCN(C(=O)C4CC4)C3)nc12 (stereo unspecified)  96.58%
23. CNC(=O)Nc1cnc2cc(Cl)ccc2c1O  96.42%
24. Cc1nc(N)ncc1C(=O)N1CCCC(CCc2ccc(F)c(F)c2)C1 (stereo unspecified)  95.78%
25. CC(C)S(=O)(=O)N1C[C@@H](O)[C@H](N(C)Cc2ccc(F)cc2)C1  92.86%
26. Cc1nc(C)n(CC2CCCN(Cc3ccc4c(c3)OCCO4)C2)n1 (stereo unspecified)  92.75%
27. Cc1nc(C)n(CC2CCCN(Cc3cccnc3)C2)n1 (stereo unspecified)  89.08%
28. O=C(NCC1CCOC1)c1csc(-c2ccc(F)cc2)n1 (stereo unspecified)  81.86%
29. Cc1nccn1CCC(=O)N1CCCN(c2ccccc2)CC1  21.45%
30. COc1coc(CN2CCCC(CCc3ccccc3F)C2)cc1=O (stereo unspecified)  19.37%
31. O=C(Nc1ccc(I)cc1C(=O)NCCN1CCOCC1)c1ccco1  13.86%
32. Cc1nccn1CCC1CCCCN1C(=O)c1ccc(N(C)C)cc1 (stereo unspecified)  11.5%
33. COc1cc(CN2CCCC(Nc3cccc(F)c3)C2)cc(OC)c1O (stereo unspecified)  11.19%
34. O=C(C1CC1)N1CC[C@H](c2nc3ccccc3o2)C1  7.952%
35. CN1N=C(C(=O)N2CCCC(CCc3c(F)cccc3F)C2)CCC1=O (stereo unspecified)  7.677%
36. O=C(NCC1CCOC1)c1csc(-c2cccc(Cl)c2)n1 (stereo unspecified)  7.495%
37. N[C@H]1CN(C(=O)c2cnc3cc(Cl)ccc3c2O)C[C@@H]1C1CC1  6.977%
38. Cc1nc(C)n(CC2CN(Cc3cccnc3)CCO2)n1 (stereo unspecified)  5.869%
39. O=C(NCC1CCOC1)c1csc(-c2ccco2)n1 (stereo unspecified)  5.751%
40. Fc1ccccc1Cc1noc(CN2CCC(N3CCSCC3)CC2)n1  5.463%
41. CCc1nnc(CN2CCC(C3CCCCCN3C(=O)C3CC3)CC2)o1 (stereo unspecified)  5.041%
42. Cc1ccccc1N1CCCN(C(=O)c2cn(C)c3ccccc23)CC1  5.002%
43. CCN(Cc1ccncc1)C(=O)c1cn(CCC2CCCCC2)nn1  4.586%
44. Cc1ccc([C@@H]2CN(S(=O)(=O)C(C)C)C[C@H]2N(C)C)cc1  4.129%
45. CC(=O)NC(C(=O)N(C)Cc1nnc2n1CCC2)C(C)C (stereo unspecified)  2.941%
46. COc1cccc2ccc(CN3CCN(c4ncccc4C)CC3)nc12  2.179%
47. COc1ccc(F)c(CN2CCCC(O)(CNCC(C)(C)C)C2=O)c1 (stereo unspecified)  1.776%
48. CCc1nc(N)sc1C(=O)N1CCCC(CCc2ccccc2C)C1 (stereo unspecified)  1.755%
49. Cc1ccc(-c2ncc(C(=O)N3CCCC(CCN)C3)c(O)n2)cc1 (stereo unspecified)  0.928%
50. O=C(NCCO)Nc1cccc(Cl)c1SC(F)F  0.2889%
51. O=C(Nc1ccccc1C(=O)NCCN1CCOCC1)c1ccco1  0.2432%
52. COc1ccccc1C1(CNc2nnc(C)c(C)c2C#N)CCOCC1  0.2404%
53. O=C(NCCN1CCOCC1)N(Cc1ccoc1)C1CCCCC1  0.09271%
54. Cc1nc(CNC(=O)NC2CC(C)(C)OC2(C)C)sc1C (stereo unspecified)  -0.2444%
55. CC(C)C1CN(S(=O)(=O)C2CC2)CCCN1Cc1ccc(F)cc1 (stereo unspecified)  -0.9864%
56. O=C(O)C(F)(F)F.O=C1[C@H]2CN(C3CCOCC3)C[C@H]2CN1Cc1cccc(F)c1  -0.9945%
57. COCCNC(=O)[C@@H]1CCO[C@@H]2CCN(c3ccc(C)nn3)C[C@@H]21  -1.212%
58. Cc1cnc(C(=O)N(C)Cc2nc(-c3ccccn3)no2)cn1  -1.871%
59. Cc1nc(C)n(CC2CCCN(Cc3ccc(C(N)=O)cc3)C2)n1 (stereo unspecified)  -2.004%
60. CC(C)(C)Cc1noc2ncc(C(=O)N3CCSCC3)cc12  -2.131%
61. CC(C)OC(=O)c1ccc(Cl)c(NC(=O)NCCN2CCOCC2)c1  -2.134%
62. CCN(Cc1ccncc1)C(=O)c1cn(CC2CCCNC2)nn1 (stereo unspecified)  -3.068%
63. O=C(NCC1CC1)[C@@H]1CCO[C@@H]2CCN(c3ncccn3)C[C@@H]21.O=C(O)C(F)(F)F  -3.49%
64. CC(C)NC(=O)[C@@H]1CCO[C@@H]2CCN(c3ncccn3)C[C@@H]21.O=C(O)C(F)(F)F  -3.581%
65. COc1ccc(CN2CCCC(Cn3nc(C)nc3C)C2)cc1F (stereo unspecified)  -3.884%
66. O=C(c1csc(-c2ccco2)n1)N(CC1CCOC1)C1CC1 (stereo unspecified)  -4.102%
67. Cc1nc(C)n(CC2CN(Cc3cccc(C(N)=O)c3)CCO2)n1 (stereo unspecified)  -4.426%
68. Cc1nc(CN2CCCC(CCc3ccc(F)c(F)c3)C2)c[nH]1 (stereo unspecified)  -4.452%
69. O=C(C1CC1)N1CC[C@H](c2nnc(-c3ccccc3F)o2)C1  -4.544%
70. CC(CO)NC(=O)Nc1ccc(Cl)cc1OCC(F)(F)F (stereo unspecified)  -4.812%
71. COC(=O)CCC(=O)Nc1ccc(Br)c(C)n1  -4.996%
72. N#Cc1ccccc1N1CCN(C(=O)NCCN2CCOCC2)CC1  -5.749%
73. Cc1nc(C)n(CC2CCCN(Cc3cccc(C#N)c3)C2)n1 (stereo unspecified)  -5.879%
74. Cc1cccc(CN2C[C@@H]3CN(C(=O)c4ccnnc4)C[C@@H]3C2=O)c1  -7.292%
75. CN(Cc1ccncc1)C(=O)NCc1cn(-c2ccccc2)nn1  -7.371%
76. CC(C)c1nn(C)c(N(C)C)c1CNCc1cscn1.Cl  -8.215%
77. Cc1cccc(CN2C[C@@H]3CN(C(=O)c4ccco4)C[C@@H]3C2=O)c1  -8.497%
78. CC(C)OCCCNC(=O)Nc1cccc2ncccc12  -8.776%
79. CCOCC(=O)N1C[C@@H](O)[C@H](N(C)Cc2ccc(OC)cc2)C1  -9.013%
80. CC(C)C1CN(S(=O)(=O)N2CCCC2)CCCN1Cc1ccc(F)cc1 (stereo unspecified)  -9.548%
81. Cc1cc(CN(C)C(=O)NCC2CCS(=O)(=O)C2)no1 (stereo unspecified)  -10.09%
82. COc1cccc(CCC2CCCN(C(=O)c3ccc(OC)o3)C2)c1 (stereo unspecified)  -11.16%
83. CCc1nccn1CCC(=O)N1CC[C@@H](c2ccc(F)cc2)[C@H](O)C1  -13.2%
84. CCOc1c(Br)cc(C2C3=C(COC3=O)Nc3[nH]nc(C)c32)cc1OC (stereo unspecified)  -13.27%
85. O=C(c1ccsc1)N1C[C@H]2CN(Cc3cccc(F)c3)C(=O)[C@H]2C1  -13.46%
86. O=C(Nc1ccn(Cc2cccc3cccnc23)n1)C1COCCO1 (stereo unspecified)  -13.67%
87. Cc1ccc(-c2cc(C(=O)NCC3CCOC3)n[nH]2)s1 (stereo unspecified)  -13.79%
88. C[C@@H]1CN(C(=O)c2cn(CCN3CCCCC3)nn2)C[C@H](C)O1  -14.27%
89. O=C(NCC1CC1)Nc1cnc2cc(Cl)ccc2c1O  -14.95%
90. O=C(NCCCN1CCOCC1)Nc1cnc2cc(Cl)ccc2c1O  -16.9%
91. CC(=O)N(C)Cc1ccccc1NCc1c(C)cccc1C  -18.14%
92. CN1N=C(C(=O)N2CCCC(CCc3ccccc3F)C2)CCC1=O (stereo unspecified)  -18.53%
93. Cc1nccn1CCC1CCCCN1Cc1cnc(N(C)C)nc1 (stereo unspecified)  -18.73%
94. Cc1cc(C(=O)N2C[C@@H]3COC[C@]3(c3nnc(C4CC4)o3)C2)on1  -20.3%
95. Cc1nc(N)sc1C(=O)N1CCCC(COc2ccc(F)cc2)C1 (stereo unspecified)  -20.41%
96. O=C(NCCCO)Nc1cccc(Cl)c1F  -20.85%
97. O=C(NCc1ccco1)[C@@H]1CCO[C@@H]2CCN(c3ccncn3)C[C@H]21.O=C(O)C(F)(F)F  -22.24%
98. COc1ccccc1OC1CN(C(=O)C(c2ccc(F)cc2)N(C)C)C1 (stereo unspecified)  -23.44%
99. COC(=O)c1ccc(C(=O)NCc2ccco2)nc1  -23.57%
100. CN1N=C(C(=O)N2CCCC(CCc3cccc(F)c3)C2)CCC1=O (stereo unspecified)  -39.97%
101. COc1cccc(CCC2CCCN(C(=O)c3cnccn3)C2)c1 (stereo unspecified)  -42.01%
